{"source": "PubChem BioAssay (NCI)", "note": "“And” between values parts separate entries of the source, which are not always exact repeats. Identical values can stand only once. The panel holds about 83,000 compounds, 20% with a hit somewhere; the sample as a whole holds those more often.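 Results are percent growth after 48 hours of single-concentration exposure. 100 means growth as in untreated cells, lower positive values show inhibition; negative values down to -100 show cell death.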 Unmarked numbers belong to inactive results. The source made the active and inactive calls.", "data": [{"test_system": "SK-MEL-28 melanoma", "test": "NCI-60 one-dose screen, 48 h (100 = growth as untreated, 0 = no growth, -100 = all killed)", "conditions": "10 µM unless noted", "description": "Growth inhibition of the SK-MEL-28 human tumor cell line is measured as a screen for anti-cancer activity. Cells are grown in 96 well plates and exposed to the test compound for 48 hours. Compounds are tested at a single concentration, which is 10^-5 M for most compounds. The reported endpoint is percent growth (GI% or GIPRCNT), where numbers from 0 - 100% represent growth inhibition, and numbers from -100% - 0 represent cell death. For example, a value of 40 represents 60% growth inhibition. A value of 0 means no net growth occurred over the course of the experiment. A value of -40 indicates 40% of cells at the beginning of the experiment died by the end of the experiment. A value of -100 means all cells are dead at the end of the experiment.\nNCI-60 Human Tumor Cell Lines Screen was performed using the standard one-dose NCI protocol, which is described in more detail at https://dtp.cancer.gov/discovery_development/nci-60/default.htm.\nCompounds with GIPRCNT values below 10 were considered active. Activity score was based on GIPRCNT using the following formula: […]\nScore is 0 for GIPRCNT values of 100 or above, 50 for GIPRCNT values of 0, and 100 for GIPRCNT values of -100.", "values": [{"smiles": "COc1nc2ccc(C)cc2cc1/C=[N+](\\[O-])c1ccccc1", "growth": "97.6%"}, {"smiles": "O=C(N=Nc1c(O)[nH]c2ccccc12)Nc1ccccc1Cl", "growth": "105%"}, {"smiles": "COC(=O)N/N=C/c1c[n+]([O-])c2ccccc2[n+]1[O-]", "growth": "105%"}, {"smiles": "O=C1C(Nc2ccc(Cl)cc2)=C(I)C(=O)c2ncccc21", "growth": "39%"}, {"smiles": "CN(C)c1ccc2nc3ccc(=O)cc-3sc2c1", "growth": "77.6% and 63%"}, {"smiles": "C/C=C(/C)C(=O)O[C@@H]1CC(C)(C)CC2C34OC(=O)[C@@]21CC[C@@]3(C)[C@]1(C)CCC2C(C)(C)C(=O)CC[C@]2(C)C1C[C@@H]4Cl", "note": "(stereo not given in full)", "growth": "102%"}, {"smiles": "COc1c(O)c(O)cc2c3c(oc12)CC(c1ccc2c(c1)OCO2)CC3=O", "note": "(stereo not given)", "growth": "47%"}, {"smiles": "CC(=O)N1N=C(c2ccc(F)cc2)CC1c1sc(N(C)Cc2ccccc2)nc1Cl", "note": "(stereo not given)", "growth": "114%"}, {"smiles": "COc1ccc2c(c1)CC[C@@H]1[C@@H]2CC[C@]2(C)C3C(=CCC4C(=O)N(c5ccccc5)C(=O)C43)C[C@@H]12", "note": "(stereo not given in full)", "growth": "105%"}, {"smiles": "COc1cc(Cl)cc(-c2nn(C(=O)NS(=O)(=O)c3ccc(Cl)cc3)cc2-c2ccncc2)c1", "growth": "95.8%"}, {"smiles": "CCC(=O)Oc1cc(Cl)c(Cl)cc1Cl", "growth": "104%"}, {"smiles": "CCCCCO/N=C\\c1c2c(O)c3c(O)c(C)c4c(c3c1O)C(=O)C(C)(O/C=C\\C(OC)C(C)C(OC(C)=O)C(C)C(O)C(C)C(O)C(C)/C=C\\C=C(\\C)C(=O)N2)O4", "note": "(stereo not given)", "growth": "39.5%"}, {"smiles": "CN(C)CCCn1c2nc(=O)[nH]c(=O)c-2nc2cc(Cl)c(Cl)cc21", "growth": "106%"}, {"smiles": "CCCCCCCCCCCCCCCC[N+](C)(C)CCN(Cc1ccc(OC)cc1)c1ncccn1", "growth": "33.3% and 52.9%"}, {"smiles": "COc1ccc(C2=C(CN)C(O)NC(=NCC(=O)c3ccc4ccccc4c3)N2)cc1", "note": "(stereo not given)", "growth": "103%"}, {"smiles": "CC[C@]1(O)CC2CN(CCc3c([nH]c4ccccc34)C(C(=O)OC)(c3cc4c(cc3OC)N(C=O)[C@H]3[C@@](O)(C(=O)OC)[C@H](OC(C)=O)[C@]5(CC)[C@@H]6C[C@@H]6CN6CC[C@]43[C@@H]65)C2)C1", "note": "(stereo not given in full)", "growth": "69.5%"}, {"smiles": "Cc1ccc(-c2nc3nc(-c4ccc(F)cc4)nc(N4CCCNCC4)c3o2)cc1", "growth": "-93.8% (active)"}, {"smiles": "CC[C@H](C)[C@H](NC(=O)[C@@H](N)CCC(N)=O)C(=O)N[C@@H](Cc1ccc(O)cc1)C(=O)N[C@@H](CCCCN)C(=O)N[C@@H](CCCCN)C(=O)N[C@@H](Cc1ccc(O)cc1)C(=O)N[C@@H](CCCNC(=N)N)C(=O)N[C@H](C(=O)N[C@@H](Cc1c[nH]c2ccccc12)C(=O)N[C@@H](Cc1ccc(O)cc1)C(=O)N[C@@H](CCCNC(=N)N)C(=O)N[C@@H](CCCCN)C(=O)N[C@@H](C)C(=O)N[C@@H](Cc1c[nH]c2ccccc12)C(=O)N[C@@H](CCCCN)C(=O)N[C@H](C(=O)N[C@@H](CC(C)C)C(=O)NCC(=O)N[C@@H](CCCCN)C(=O)N[C@H](C(N)=O)C(C)C)C(C)C)[C@@H](C)O", "growth": "16.3%"}, {"smiles": "N#CSc1c[nH]c2ccc(/C=C/C(=O)/C=C(/C=C/c3ccc4[nH]cc(SC#N)c4c3)OB(F)F)cc12", "growth": "-1.41% (active)"}, {"smiles": "Clc1ccc(Nc2nc(Nc3ccc(Cl)cc3)nc(Nc3ccc(-c4cc(-c5cccc(Cl)c5)on4)cc3)n2)cc1", "growth": "108%"}, {"smiles": "O=[N+]([O-])c1cc(C(F)(F)F)ccc1Sc1ccc(C(F)(F)F)cc1[N+](=O)[O-]", "growth": "80.6%"}, {"smiles": "O=C(Nc1ncc(Cc2cccc(C(F)(F)F)c2)s1)c1ccc2c(c1)OCCO2", "growth": "73.1%"}, {"smiles": "O=C(/C=C/c1ccc(Cl)s1)c1ccc(Cl)s1", "growth": "103% and 112%"}, {"smiles": "O=C(CCl)n1nnnc1Cc1ccccc1", "growth": "110%"}, {"smiles": "CC1(C)C(N)=Nc2cc(OCCCCN3Cc4ccccc4C3)c(OCC3CC3)cc21", "growth": "54.4%"}, {"smiles": "CCOC(=O)CC1CSC(c2cccc(Cl)c2)=N1", "note": "(stereo not given)", "growth": "110%"}, {"smiles": "N#C/C(=C\\c1ccccc1Cl)c1cc2ccccc2[nH]1", "growth": "99%"}, {"smiles": "CCN(CC)CC#CCOC(=O)[C@]1(C)CCC[C@]2(C)c3ccc(C(C)C)cc3CC[C@@H]12", "growth": "84.8%"}, {"smiles": "Nc1nc(Nc2cccnc2)sc1C(=O)c1ccccc1F", "growth": "65.9%"}, {"smiles": "COCCn1cc(-c2nc(-c3cn(CCOC)c4ncccc34)cs2)c2ccccc21", "growth": "105%"}, {"smiles": "O/N=C(/c1ccccc1)c1ccc2c3c(cccc13)CC2", "growth": "92.8% and 87.5%"}, {"smiles": "Cc1c(C(=O)OCCCCOC(=O)c2c(C)n(C)c3scc[n+]23)[n+]2ccsc2n1C", "growth": "104%"}, {"smiles": "COc1ccc(Oc2nc(Nc3ccc(N4CCOCC4)cc3)ncc2NC(=O)c2cc(OC)cc(OC)c2)cc1", "growth": "100%"}, {"smiles": "N=C(N)SCc1c2ccccc2c(CSC(=N)N)c2ccccc12", "growth": "99%"}, {"smiles": "C=C1CCC2C3(C)COC(c4ccc(NC(C)=O)cc4)OC3CCC2(C)C1C/C=C1/C(=O)OCC1O", "note": "(stereo not given)", "growth": "88.6%"}, {"smiles": "Nc1ccc(-c2ccc(N)c(Br)c2)cc1Br", "growth": "58.4%"}, {"smiles": "OCCN1CCN(CC/C=C2\\c3ccccc3Sc3ccc(Cl)cc32)CC1", "growth": "-100% (active) and -78.1% (active)"}, {"smiles": "CCCCCCCCCCCCCCCCCCn1cc(COc2ccc(C=O)cc2)nn1", "growth": "109%"}, {"smiles": "CCCCCCCCn1ccc2cc(NC(=O)CN3CCN(c4nc(C)cc(N5CCCCC5)n4)CC3)ccc21", "growth": "94.6%"}, {"smiles": "O=c1c(/C=C/c2ccco2)nnc2sc(Nc3ccc(Cl)cc3)nn12", "growth": "108%"}]}]}
